# Data published in PubChem BioAssay AID624297 (National Center for Advancing Translational Sciences (NCATS), 2012).
# The campaign covered roughly 340,000 compounds. About 6,200 (1.8%) were called active. A call without a number means that no potency is given here. About 10% were inconclusive and are not listed. The sample holds actives, similar compounds and a random draw of the others, so the mix is not that of the screen. Calls come from the whole dose curve; as a rule, active = well fitted activation curve with a large enough effect; inconclusive = small, poorly fitted or top-dose-only effect; inactive = no such curve, though single readings can be large or run the other way.
# Experiment: A quantitative high throughput screen for small molecules that induce DNA re-replication in SW480 colon adenocarcinoma cells. Note: nearly all actives have a fitted effect of over 55% in size.
# Details: Hoechst DNA content imaging, 48 h; series mostly up to 46.1 µM
# How it was run: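 250 cells/well; 23 nL cpd via pin tool; 48 hr, 37 C, 5% CO2; Hoechst 40 min; imager read of total nuclear intensity, ex 405/em 500-530 nm.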
# Potency is the fitted concentration of half-maximal effect.
SMILES,Potency,re-replication activation
CC(C(=O)NC1CCCC1)N(c1ccc(Oc2ccccc2)cc1)S(C)(=O)=O (stereo not drawn),inactive,–
Nc1cc2c(cc1Br)-c1ccc(F)cc1C2=O,inactive,–
Cc1ccc(S(=O)(=O)C2(S(=O)(=O)c3ccc(C)cc3)CCCC2)cc1,4.47 µM (active),–
COc1ccc(CNC(=O)CN2C(=O)c3ccccc3S2(=O)=O)cc1,inactive,–
Cc1noc(C)c1S(=O)(=O)N(C)C[C@H]1Oc2ccc(NC(=O)C3CC3)cc2C(=O)N([C@H](C)CO)C[C@@H]1C,inactive,–
Cc1nc2ccc(NC(=O)c3cccc(S(=O)(=O)N4CCOCC4)c3)cc2s1,inactive,–
CC1(C)N=C(N)NC(Nc2ccc(Cl)cc2)=N1,inactive,–
O=c1c2ccccc2ncn1CCc1ccncc1,inactive,–
Cc1ccc(C(C(=O)NCC2CCCO2)N(C(=O)c2snc(C(N)=O)c2N)c2ccc(C(C)C)cc2)o1 (stereo not drawn),18.4 µM (active),–
CCc1ccc(NC(=O)Cn2nnc(C(=O)NCc3ccc(OC)cc3)c2N)cc1,inactive,–
COc1ccc(Cn2cc(CN3CCS(=O)(=O)N(Cc4ccc(-c5cccc(Cl)c5)cc4)C(C)C3=O)nn2)cc1 (stereo not drawn),inactive,–
CCOC(=O)N1CCN(C(=O)c2ccccc2N(Cc2ccccc2)S(=O)(=O)c2ccc(OC)cc2)CC1,14.6 µM (active),–
Cc1[nH]c(=O)c(C(=O)/C=C/c2ccccc2)c2c1CCCC2,20.6 µM (active),–
CN1CCN(CCCNC(=O)c2ccc(/C=C3\Oc4ccccc4N(Cc4ccc(Cl)cc4)C3=O)cc2)CC1,inactive,–
COc1cc(S(=O)(=O)N2CCN(C(=O)C3CC3)CC2)ccc1NC(C)=O,inactive,–
COc1cc2cc(C(=O)N/N=C/c3cccc(OC)c3OC)[nH]c2cc1OC,inactive,–
O=C(COC(=O)CN1C(=O)C2CCCCC2C1=O)Nc1ccc(F)c(F)c1F (stereo not drawn),inactive,–
Cc1cc(C)nc(Nc2cc([N+](=O)[O-])ccc2C)n1,inactive,–
COc1ccc(C(=O)N[C@H](C(=O)NCc2ccccc2)C(C)C)cc1,inactive,–
COc1ccc(C(CNC(=O)COc2ccc([N+](=O)[O-])cc2)N2CCCCC2)cc1 (stereo not drawn),inactive,–
CC(CN1CCCCC1)c1ccccc1 (stereo not drawn),5.8 µM (active),–

SMILES,Potency,re-replication activation
O=C1COc2ccc(C(=O)COC(=O)CCOc3ccccc3)cc2N1,inactive,–
O=C(CCNC(=O)c1ccccc1)Nc1nc2ccccc2s1,inactive,–
O=C(NCC1CCCO1)c1cc2c([nH]c3ccccc32)c(-c2ccc(F)cc2)n1 (stereo not drawn),inactive,–
O=C(CN1CCN(S(=O)(=O)/C=C/c2ccccc2)CC1)NC(=O)NCc1ccco1,inactive,–
O=C(OCCOc1ccccc1Cl)c1cc(S(=O)(=O)N2CCCCC2)ccc1N1CCOCC1,inactive,–
O=C(c1nnc(-c2ccc(Cl)cc2)o1)C1CCCC1,inactive,–
O=C1c2ccccc2C(=O)C1C(=O)C1CC1,inactive,–
CCCN(C(=O)COC(=O)CNS(=O)(=O)c1ccc(NC(C)=O)cc1)C1CCS(=O)(=O)C1 (stereo not drawn),inactive,–
Cc1ccc(C(=O)O)c(NC=O)c1OCc1ccccc1,inactive,–
CN(C)CCNC(=O)c1[nH]nc2c1CCc1ccccc1-2,inactive,–
CSCCC(NC(=O)COc1ccccc1)C(=O)N1CCN(c2cccc(C(F)(F)F)c2)CC1 (stereo not drawn),inactive,–
O=c1ccn([C@@H]2O[C@H](CNS(=O)(=O)c3cc4ccccc4s3)[C@@H](O)[C@H]2O)c(=O)[nH]1,inactive,–
COc1ccc(CCNC(=O)C(=O)NCC2CCCN2S(=O)(=O)c2cccs2)cc1OC (stereo not drawn),inactive,–
Cc1ccc(SCC(=O)N2CCN(c3ccc(F)cc3)CC2)cc1,–,2.77% [at 1.84 µM] (inactive)
COc1ccc(/C=C/C(=O)Nc2ccc(C)cc2)cc1S(=O)(=O)N1CCOCC1,inactive,–
O=C(NN=Cc1ccc(N2CCOCC2)cc1)c1cc2ccccc2cc1O,inactive,–
CCCNC(=O)c1onc(CSc2ccc(F)cc2)c1C(=O)NC(C)C,inactive,–
CCC1(C)COC(c2ccc(OC)c(OC)c2)OC1 (stereo not drawn),inactive,–
CC(NC(=O)c1ccccc1)C(=O)Nc1ccccc1 (stereo not drawn),inactive,–
O=C(NCCc1ccccc1)c1cccc(NC(=O)c2ccccc2)c1,inactive,–
Cn1cc(C(=O)c2ccc(Cl)cc2Cl)cc1C(=O)NN,inactive,–

SMILES,Potency,re-replication activation
C/[N+]([O-])=C\c1ccc([N+](=O)[O-])o1,14.6 µM (active),–
COc1cc(OC)c2c(-c3cccc(-c4cccc(N)c4)c3)cc(=O)oc2c1,3.66 µM (active),–
CC(C)(C)OC(=O)C[C@@H]1C/C=C\C[C@@H](CC(=O)N[C@@H](CO)Cc2ccccc2)C(=O)N2CCC[C@H]2COC1=O,inactive,–
CC(C)Cn1c(N)c(C(=O)NCc2cccs2)c2nc3ccccc3nc21,5.17 µM (active),–
CC1=C(C)CC(C(=O)NNC(=O)c2ccccc2O)C(C(=O)O)C1 (stereo not drawn),inactive,–
CCOC(=O)c1c(C)c(C(=O)NCCc2ccc(S(N)(=O)=O)cc2)c(C)n1CC,inactive,–
CCOC(=O)N1CCN(S(=O)(=O)c2ccc(OC)cc2)CC1,inactive,–
CN1C(=O)c2ccc(NC(=O)c3c(F)c(F)c(F)c(F)c3F)cc2C1=O,inactive,–
Cc1nnc(NC(=O)CSc2nccn2-c2cccc(C)c2C)s1,8.2 µM (active),–
O=C(Nc1ccc(NC(=O)c2ccco2)c(Cl)c1)c1cccc([N+](=O)[O-])c1,0.651 µM (active),–
CCOC(=O)c1ccccc1NC(=O)CSc1nc2c(sc(=S)n2CC)c(=O)[nH]1,inactive,–
CN(Cc1ccc(CNC[C@H]2O[C@@H](n3cnc4c(N)ncnc43)[C@H](O)[C@@H]2O)o1)S(C)(=O)=O,inactive,–
O=C(Nc1cccc(S(=O)(=O)N2CCCC2)c1)c1cncc(Br)c1,inactive,–
CN(C)C(CNC(=O)c1cc2ccccc2o1)c1ccccc1 (stereo not drawn),inactive,–
Cc1cccc(OCC(=O)OCC(=O)Nc2ccc(Cl)cn2)c1,inactive,–
Cc1ccc(COc2ccc(/C=N/NC(=O)CN3CCCCC3)cc2)cc1,inactive,–
O=C(COC(=O)c1cccnc1Cl)Nc1ccc(S(=O)(=O)N2CCOCC2)cc1,inactive,–
CCOc1ccc(S(=O)(=O)NCCSc2ccccc2)cc1,inactive,–
COc1ccccc1C(=O)OCC(=O)Nc1cccc(S(=O)(=O)NC2=NCCCCC2)c1,inactive,–
CN1C=CC=C/C1=C1\SC(=S)N(Cc2ccccc2)C1=O,23.1 µM (active),–
Nc1ncnc2c1ncn2[C@@H]1O[C@H](CNS(=O)(=O)c2ccc(-c3ccno3)s2)[C@@H](O)[C@H]1O,inactive,–
